PubChem BioAssay (NCATS)
Results filed as inconclusive are left out. The source made the active and inactive calls. Calls come from the whole dose curve; as a rule, active = well fitted cell-killing curve with a large enough effect; inconclusive = small, poorly fitted or top-dose-only effect, or effect the other way; inactive = no such curve, though single readings can be large or run the other way.

Assay: Quantitative High-Throughput drug screen in 47 multiple myeloma cell lines against the NCATS MIPE library collection: PCM6_Riken cell viability assay (AID 1919870); note: nearly all actives have a fitted effect of over 30% in size
Details: CellTiter-Glo ATP, 48 h; series mostly up to 45.8 µM; viability (% of control): at the top concentration
From the text: PI: Beverly A. Mock Ph.D.
Laboratory of Cancer Biology and Genetics,
Center for Cancer Research, National Cancer Institute,
National Institute of Health, Bethesda, Maryland
Drug resistance and disease progression are common in multiple myeloma (MM) patients, underscoring the need for new therapeutic combinations. […] We hypothesized that effective combinations would reduce MYC expression and enhance p16 activity. […] These preclinical data identify potentially useful drug combinations for evaluation in drug-resistant MM and reveal potential mechanisms of combined drug sensitivity.
Described herein is the primary MIPE qHTS used to cherrypick compounds. Validated compounds were then further tested for potential synergistic activiy.
[1] Peat TJ, Gaikwad SM, Dubois W, Gyabaah-Kessie N, Zhang S, Gorjifard S, Phyo Z, Andres M, Hughitt VK, Simpson RM, Miller MA, Girvin AT, Taylor A, Williams D, D'Antonio N, Zhang Y, Rajagopalan A, Flietner E, Wilson K, Zhang X, Shinn P, Klumpp-Thomas C, McKnight C, Itkin Z, Chen L, Kazandijian D, Zhang J, Michalowski AM, Simmons JK, Keats J, Thomas CJ, Mock BA. Drug combinations identified by high-throughput screening promote cell cycle transition and upregulate Smad pathways in myeloma. Cancer Lett. 2023 Aug 1;568:216284. doi: 10.1016/j.canlet.2023.216284. Epub 2023 Jun 24. PMID: 37356470; PMCID: PMC10408729.
SEQUENCE No. (e.g., 1, 2, 3, etc.); […] (e.g., Cells, Incubation, Reagent, etc.); VALUE and DESCRIPTION.
1; Cells; 5 uL; white, solid bottom 1536-well Greiner assay plate.
2; Compounds; 23 nL; Kalypsis pin tool (Wako USA) equipped with a 1536-well pin head to transfer to the assay plates.
3; Incubation; 48 hours; 37C incubation.
4; Reagent;5uL; CellTiter Glo (Promega).
5; Detector; 425V; Luminescence; Viewlux PerkinElmer.
NOTES (numbers refer to Sequence numbers above)
1. The cell-based screening methods employed in this study were like those previously published. Briefly, the corresponding myeloma cell lines were screened in 1,536-well plates with 500 cells, 5-uL per well for inhibition of cell viability (assessed by measuring ATP levels with CellTiterGlo).
2. NCATS MIPE 4.0 library of approved and investigational drugs were added using the Kalypsis pin tool. Wells treated with DMSO only for 100% viability and media only for 0% viability were used as controls.
3. The assay plates were covered and incubated for 48 hours in a 37C, 5% CO2 incubator with controlled humidity.
4. After 48 hours, CellTilter-GloTM luminescent substrate mix (Promega) reagent was added to the assay plate and plates we incubated for 5 min at room temperature.
5. Signal was measured as median relative luminescence units on a ViewLux (PerkinElmer) multiplate reader.
[1] Heske CM, Davis MI, Baumgart JT, Wilson K, Gormally MV, Chen L, Zhang X, Ceribelli M, Duveau DY, Guha R, Ferrer M, Arnaldez FI, Ji J, Tran HL, Zhang Y, Mendoza A, Helman LJ, Thomas CJ. Matrix Screen Identifies Synergistic Combination of PARP Inhibitors and Nicotinamide Phosphoribosyltransferase (NAMPT) Inhibitors in Ewing Sarcoma. Clin Cancer Res. 2017 Dec 1;23(23):7301-7311. doi: 10.1158/1078-0432.CCR-17-1121. Epub 2017 Sep 12. PMID: 28899971; PMCID: PMC6636827.
Potency is the fitted concentration of half-maximal effect.

Row | Structure (SMILES) | viability (% of control) | Potency
1 | Nc1ccc(S(=O)(=O)Nc2ccccn2)cc1 | 115% (inactive) | 
2 | O=C(O)c1ccc(-n2nc(-c3ccccc3O)nc2-c2ccccc2O)cc1 |  | 23.5 µM (active)
3 | CCn1cc(C(=O)O)c(=O)c2cc(F)c(N3CCN(C)CC3)cc21 | 113% (inactive) | 
4 | O=S(=O)(c1cccc2cnccc12)N1CCCNCC1 |  | 16.6 µM (active)
5 | CC(C)(C#N)c1cc(Cn2cncn2)cc(C(C)(C)C#N)c1 | 102% (inactive) | 
6 | CN(C)CCc1c[nH]c2ccc(C[C@H]3COC(=O)N3)cc12 | 105% (inactive) | 
7 | CC(=O)Oc1ccccc1C(=O)Nc1ncc([N+](=O)[O-])s1 |  | 27 µM (active)
8 | NC(=O)N1c2ccccc2CC(=O)c2ccccc21 | 104% (inactive) | 
9 | Cc1cc(NS(=O)(=O)c2ccc(N)cc2)no1 | 79.1% (inactive) | 
10 | Cc1oc(=O)oc1CN1CCN(c2cc3c(cc2F)c(=O)c(C(=O)O)c2n3C(C)S2)CC1 (stereo not given) | 100% (inactive) | 
11 | COc1cc(NS(=O)(=O)c2ccc(N)cc2)nc(OC)n1 | 120% (inactive) | 
12 | Nc1nc(=S)c2[nH]cnc2[nH]1 |  | 7.43 µM (active)
13 | CCOC(=O)[C@H](CCc1ccccc1)N[C@H]1CCc2ccccc2N(CC(=O)O)C1=O |  | 20.9 µM (active)
14 | COc1cc2nc(N3CCCN(C)CC3)nc(NC3CCN(Cc4ccccc4)CC3)c2cc1OC |  | 3.72 µM (active)
15 | CCCCCCNC(=O)n1cc(F)c(=O)[nH]c1=O | 83.1% (inactive) | 
16 | Cc1nnc(NS(=O)(=O)c2ccc(N)cc2)s1 |  | 1.18 µM (active)
17 | CC(=O)[C@H]1CC[C@H]2[C@@H]3CC=C4C[C@@H](O)CC[C@]4(C)[C@H]3CC[C@]12C | 102% (inactive) | 
18 | Cc1ccc(S(=O)(=O)N[C@@H](Cc2ccccc2)C(=O)CCl)cc1 |  | 11.8 µM (active)
19 | CC1=CC(=O)c2ccccc2C1=O |  | 18.7 µM (active)
20 | COc1ccc2c(c1)c(CC(=O)OCC(=O)O)c(C)n2C(=O)c1ccc(Cl)cc1 | 108% (inactive) | 

Row | Structure (SMILES) | viability (% of control) | Potency
21 | O=NN(CCCl)C(=O)NC1CCCCC1 | 123% (inactive) | 
22 | CN1CCN(c2c(F)cc3c(=O)c(C(=O)O)cn4c3c2OCN4C)CC1 | 134% (inactive) | 
23 | CCOc1cc(N)c(Cl)cc1C(=O)NCC1CN(Cc2ccc(F)cc2)CCO1 (stereo not given) | 94.8% (inactive) | 
24 | CCCCS(=N)(=O)CCC(N)C(=O)O (stereo not given) |  | 18.7 µM (active)
25 | CC(C)OC(=O)OCOP(=O)(CO[C@H](C)Cn1cnc2c(N)ncnc21)OCOC(=O)OC(C)C |  | 16.6 µM (active)
26 | C[C@@H]1CN(c2c(F)c(N)c3c(=O)c(C(=O)O)cn(C4CC4)c3c2F)C[C@H](C)N1 | 166% [at 23.2 µM] (inactive) | 
27 | C[C@@H](NCCCc1cccc(C(F)(F)F)c1)c1cccc2ccccc12 | 103% (inactive) | 
28 | Cn1c(=O)c2c(ncn2CC(O)CO)n(C)c1=O (stereo not given) | 125% (inactive) | 
29 | COc1cc(NCc2ccc3nc(N)nc(N)c3c2C)cc(OC)c1OC |  | 4.69 µM (active)
30 | CNS(=O)(=O)CCc1ccc2[nH]cc(C3CCN(C)CC3)c2c1 | 104% (inactive) | 
31 | CC[C@H](C)C(=O)O[C@H]1C[C@@H](C)C=C2C=C[C@H](C)[C@H](CC[C@@H]3C[C@@H](O)CC(=O)O3)[C@H]21 | 81.8% (inactive) | 
32 | O=C(O)C1CCCN(CCC=C(c2ccccc2)c2ccccc2)C1 (stereo not given) | 138% (inactive) | 
33 | COC(=O)Nc1nc2ccc(C(=O)c3ccccc3)cc2[nH]1 |  | 5.9 µM (active)
34 | CCCN[C@H]1CCc2nc(N)sc2C1 | 104% (inactive) | 
35 | CCCOc1ccc(C(=O)OCCN(CC)CC)cc1N | 83% (inactive) | 
36 | Cn1nnc2c(C(N)=O)ncn2c1=O | 118% (inactive) | 
37 | NCCCC(O)(P(=O)(O)O)P(=O)(O)O |  | 9.35 µM (active)
38 | CC(C)OC(=O)C(C(=O)OC(C)C)=C1SC=CS1 | 101% (inactive) | 
39 | COC(c1ccccc1)(c1ccccc1)[C@H](Oc1nc(C)cc(C)n1)C(=O)O | 137% (inactive) | 
40 | O[C@@H](CNC[C@H](O)[C@H]1CCc2cc(F)ccc2O1)[C@@H]1CCc2cc(F)ccc2O1 |  | 16.6 µM (active)
